# Reference: PMC11062922 (Nature Chemical Biology, 2023)
# Read-outs that look alike come from different tables or passages of the source.
# Tests used:
# Details in all cases: read-out: apparent Kd, n = 1
# CLK4 = system: CLK4
# FER = system: FER
# FLT4 = system: FLT4
# [1] = compound concentrations:100 nM and 1000 nM (sheet 'Lestaurtinib' of Supplementary Table 1),run:Lestaurtinib_02795_R1,Plate:MR022
# [2] = compound concentrations:100 nM and 1000 nM (sheet 'Lestaurtinib' of Supplementary Table 1),run:Lestaurtinib_02795_R2,Plate:MR022
# [3] = compound concentrations:100 nM and 1000 nM (sheet 'Lestaurtinib' of Supplementary Table 1),run:Lestaurtinib_02802_R2,Plate:MR029
# [4] = compound concentrations:100 nM and 1000 nM (sheet 'Lestaurtinib' of Supplementary Table 1),run:Lestaurtinib_02802_R3,Plate:MR029
# [5] = compound concentrations:100 nM and 1000 nM (sheet 'Lestaurtinib' of Supplementary Table 1),run:Lestaurtinib_03172_R3,Plate:MR031
# [6] = compound concentrations:100 nM and 1000 nM (sheet 'Lestaurtinib' of Supplementary Table 1),run:Lestaurtinib_03252_R2,Plate:MR032
# [7] = compound concentrations:100 nM and 1000 nM (sheet 'Lestaurtinib' of Supplementary Table 1),run:Lestaurtinib_03260_R1,Plate:MR033
# [8] = compound concentrations:100 nM and 1000 nM (sheet 'Lestaurtinib' of Supplementary Table 1),run:Lestaurtinib_03260_R2,Plate:MR033
# [9] = compound concentrations:100 nM and 1000 nM (sheet 'Lestaurtinib' of Supplementary Table 1),run:Lestaurtinib_03260_R3,Plate:MR033
# [10] = compound concentrations:100 nM and 1000 nM (sheet 'Lestaurtinib' of Supplementary Table 1),run:Lestaurtinib_02339_R1,Plate:MR001
# [11] = compound concentrations:100 nM and 1000 nM (sheet 'Lestaurtinib' of Supplementary Table 1),run:Lestaurtinib_02339_R2,Plate:MR001
# [12] = compound concentrations:100 nM and 1000 nM (sheet 'Lestaurtinib' of Supplementary Table 1),run:Lestaurtinib_02364_R2,Plate:MR002
substance,measurement,setting,value
Lestaurtinib,potency estimated from few doses,"CLK4; compound concentrations:100 nM and 1000 nM (sheet 'Lestaurtinib' of Supplementary Table 1),run:Lestaurtinib_02768_R3,Plate:MR028",50.7 nM
same,potency estimated from few doses,CLK4; [1],63.3 nM
same,potency estimated from few doses,CLK4; [2],42.4 nM
same,potency estimated from few doses,CLK4; [3],62.9 nM
same,potency estimated from few doses,CLK4; [4],42.9 nM
same,potency estimated from few doses,"CLK4; compound concentrations:100 nM and 1000 nM (sheet 'Lestaurtinib' of Supplementary Table 1),run:Lestaurtinib_02896_R1,Plate:MR030",45.2 nM
same,potency estimated from few doses,"CLK4; compound concentrations:100 nM and 1000 nM (sheet 'Lestaurtinib' of Supplementary Table 1),run:Lestaurtinib_02896_R2,Plate:MR030",44.9 nM
same,potency estimated from few doses,CLK4; [5],82.5 nM
same,potency estimated from few doses,CLK4; [6],38.7 nM
same,potency estimated from few doses,CLK4; [7],95 nM
same,potency estimated from few doses,CLK4; [8],130 nM
same,potency estimated from few doses,CLK4; [9],60.5 nM
same,potency estimated from few doses,FER; [10],361 nM
same,potency estimated from few doses,FER; [11],254 nM
same,potency estimated from few doses,"FER; compound concentrations:100 nM and 1000 nM (sheet 'Lestaurtinib' of Supplementary Table 1),run:Lestaurtinib_02339_R3,Plate:MR001",336 nM
same,potency estimated from few doses,"FER; compound concentrations:100 nM and 1000 nM (sheet 'Lestaurtinib' of Supplementary Table 1),run:Lestaurtinib_02364_R1,Plate:MR002",298 nM
same,potency estimated from few doses,FER; [12],396 nM
same,potency estimated from few doses,"FER; compound concentrations:100 nM and 1000 nM (sheet 'Lestaurtinib' of Supplementary Table 1),run:Lestaurtinib_02367_R1,Plate:MR003",327 nM
same,potency estimated from few doses,"FER; compound concentrations:100 nM and 1000 nM (sheet 'Lestaurtinib' of Supplementary Table 1),run:Lestaurtinib_02367_R2,Plate:MR003",319 nM
same,potency estimated from few doses,"FER; compound concentrations:100 nM and 1000 nM (sheet 'Lestaurtinib' of Supplementary Table 1),run:Lestaurtinib_02367_R3,Plate:MR003",310 nM
same,potency estimated from few doses,"FER; compound concentrations:100 nM and 1000 nM (sheet 'Lestaurtinib' of Supplementary Table 1),run:Lestaurtinib_02381_R1,Plate:MR004",385 nM
same,potency estimated from few doses,"FER; compound concentrations:100 nM and 1000 nM (sheet 'Lestaurtinib' of Supplementary Table 1),run:Lestaurtinib_02381_R2,Plate:MR004",362 nM
same,potency estimated from few doses,"FER; compound concentrations:100 nM and 1000 nM (sheet 'Lestaurtinib' of Supplementary Table 1),run:Lestaurtinib_02381_R3,Plate:MR004",336 nM
same,potency estimated from few doses,"FER; compound concentrations:100 nM and 1000 nM (sheet 'Lestaurtinib' of Supplementary Table 1),run:Lestaurtinib_02407_R3,Plate:MR005",459 nM
same,potency estimated from few doses,"FER; compound concentrations:100 nM and 1000 nM (sheet 'Lestaurtinib' of Supplementary Table 1),run:Lestaurtinib_02422_R3,Plate:MR006",307 nM
same,potency estimated from few doses,"FER; compound concentrations:100 nM and 1000 nM (sheet 'Lestaurtinib' of Supplementary Table 1),run:Lestaurtinib_02437_R2,Plate:MR007",347 nM
same,potency estimated from few doses,"FER; compound concentrations:100 nM and 1000 nM (sheet 'Lestaurtinib' of Supplementary Table 1),run:Lestaurtinib_02437_R3,Plate:MR007",30.6 nM
same,potency estimated from few doses,"FER; compound concentrations:100 nM and 1000 nM (sheet 'Lestaurtinib' of Supplementary Table 1),run:Lestaurtinib_02438_R1,Plate:MR008",352 nM
same,potency estimated from few doses,"FER; compound concentrations:100 nM and 1000 nM (sheet 'Lestaurtinib' of Supplementary Table 1),run:Lestaurtinib_02438_R2,Plate:MR008",345 nM
same,potency estimated from few doses,"FER; compound concentrations:100 nM and 1000 nM (sheet 'Lestaurtinib' of Supplementary Table 1),run:Lestaurtinib_02438_R3,Plate:MR008",356 nM
same,potency estimated from few doses,"FER; compound concentrations:100 nM and 1000 nM (sheet 'Lestaurtinib' of Supplementary Table 1),run:Lestaurtinib_02443_R1,Plate:MR009",347 nM
same,potency estimated from few doses,"FER; compound concentrations:100 nM and 1000 nM (sheet 'Lestaurtinib' of Supplementary Table 1),run:Lestaurtinib_02443_R2,Plate:MR009",358 nM
same,potency estimated from few doses,"FER; compound concentrations:100 nM and 1000 nM (sheet 'Lestaurtinib' of Supplementary Table 1),run:Lestaurtinib_02473_R2,Plate:MR010",343 nM
same,potency estimated from few doses,"FER; compound concentrations:100 nM and 1000 nM (sheet 'Lestaurtinib' of Supplementary Table 1),run:Lestaurtinib_02482_R1,Plate:MR011",406 nM
same,potency estimated from few doses,"FER; compound concentrations:100 nM and 1000 nM (sheet 'Lestaurtinib' of Supplementary Table 1),run:Lestaurtinib_02482_R2,Plate:MR011",336 nM
same,potency estimated from few doses,"FER; compound concentrations:100 nM and 1000 nM (sheet 'Lestaurtinib' of Supplementary Table 1),run:Lestaurtinib_02487_R1,Plate:MR012",221 nM
same,potency estimated from few doses,"FER; compound concentrations:100 nM and 1000 nM (sheet 'Lestaurtinib' of Supplementary Table 1),run:Lestaurtinib_02496_R1,Plate:MR013",306 nM
same,potency estimated from few doses,"FER; compound concentrations:100 nM and 1000 nM (sheet 'Lestaurtinib' of Supplementary Table 1),run:Lestaurtinib_02566_R1,Plate:MR014",269 nM
same,potency estimated from few doses,"FER; compound concentrations:100 nM and 1000 nM (sheet 'Lestaurtinib' of Supplementary Table 1),run:Lestaurtinib_02572_R2,Plate:MR015",259 nM
same,potency estimated from few doses,"FER; compound concentrations:100 nM and 1000 nM (sheet 'Lestaurtinib' of Supplementary Table 1),run:Lestaurtinib_02572_R3,Plate:MR015",447 nM
same,potency estimated from few doses,"FER; compound concentrations:100 nM and 1000 nM (sheet 'Lestaurtinib' of Supplementary Table 1),run:Lestaurtinib_02584_R1,Plate:MR017",332 nM
same,potency estimated from few doses,"FER; compound concentrations:100 nM and 1000 nM (sheet 'Lestaurtinib' of Supplementary Table 1),run:Lestaurtinib_02584_R3,Plate:MR017",351 nM
same,potency estimated from few doses,"FER; compound concentrations:100 nM and 1000 nM (sheet 'Lestaurtinib' of Supplementary Table 1),run:Lestaurtinib_02601_R2,Plate:MR018",394 nM
same,potency estimated from few doses,"FER; compound concentrations:100 nM and 1000 nM (sheet 'Lestaurtinib' of Supplementary Table 1),run:Lestaurtinib_02601_R3,Plate:MR018",42.4 nM
same,potency estimated from few doses,"FER; compound concentrations:100 nM and 1000 nM (sheet 'Lestaurtinib' of Supplementary Table 1),run:Lestaurtinib_02606_R2,Plate:MR019",83.6 nM
same,potency estimated from few doses,"FER; compound concentrations:100 nM and 1000 nM (sheet 'Lestaurtinib' of Supplementary Table 1),run:Lestaurtinib_02606_R3,Plate:MR019",355 nM
same,potency estimated from few doses,"FER; compound concentrations:100 nM and 1000 nM (sheet 'Lestaurtinib' of Supplementary Table 1),run:Lestaurtinib_02624_R3,Plate:MR020",365 nM
same,potency estimated from few doses,"FER; compound concentrations:100 nM and 1000 nM (sheet 'Lestaurtinib' of Supplementary Table 1),run:Lestaurtinib_02724_R2,Plate:MR021",436 nM
same,potency estimated from few doses,"FER; compound concentrations:100 nM and 1000 nM (sheet 'Lestaurtinib' of Supplementary Table 1),run:Lestaurtinib_02748_R1,Plate:MR024",268 nM
same,potency estimated from few doses,"FER; compound concentrations:100 nM and 1000 nM (sheet 'Lestaurtinib' of Supplementary Table 1),run:Lestaurtinib_02748_R3,Plate:MR024",278 nM
same,potency estimated from few doses,"FER; compound concentrations:100 nM and 1000 nM (sheet 'Lestaurtinib' of Supplementary Table 1),run:Lestaurtinib_02752_R1,Plate:MR025",356 nM
same,potency estimated from few doses,"FER; compound concentrations:100 nM and 1000 nM (sheet 'Lestaurtinib' of Supplementary Table 1),run:Lestaurtinib_02752_R2,Plate:MR025",297 nM
same,potency estimated from few doses,"FER; compound concentrations:100 nM and 1000 nM (sheet 'Lestaurtinib' of Supplementary Table 1),run:Lestaurtinib_02752_R3,Plate:MR025",327 nM
same,potency estimated from few doses,"FER; compound concentrations:100 nM and 1000 nM (sheet 'Lestaurtinib' of Supplementary Table 1),run:Lestaurtinib_02765_R1,Plate:MR026",564 nM
same,potency estimated from few doses,"FER; compound concentrations:100 nM and 1000 nM (sheet 'Lestaurtinib' of Supplementary Table 1),run:Lestaurtinib_02765_R2,Plate:MR026",481 nM
same,potency estimated from few doses,"FER; compound concentrations:100 nM and 1000 nM (sheet 'Lestaurtinib' of Supplementary Table 1),run:Lestaurtinib_02765_R3,Plate:MR026",549 nM
same,potency estimated from few doses,"FER; compound concentrations:100 nM and 1000 nM (sheet 'Lestaurtinib' of Supplementary Table 1),run:Lestaurtinib_02766_R1,Plate:MR027",277 nM
same,potency estimated from few doses,"FER; compound concentrations:100 nM and 1000 nM (sheet 'Lestaurtinib' of Supplementary Table 1),run:Lestaurtinib_02766_R2,Plate:MR027",25.3 nM
same,potency estimated from few doses,"FER; compound concentrations:100 nM and 1000 nM (sheet 'Lestaurtinib' of Supplementary Table 1),run:Lestaurtinib_02766_R3,Plate:MR027",321 nM
same,potency estimated from few doses,FER; [1],454 nM
same,potency estimated from few doses,FER; [2],356 nM
same,potency estimated from few doses,"FER; compound concentrations:100 nM and 1000 nM (sheet 'Lestaurtinib' of Supplementary Table 1),run:Lestaurtinib_02795_R3,Plate:MR022",372 nM
same,potency estimated from few doses,FER; [3],296 nM
same,potency estimated from few doses,FER; [4],12.4 nM
same,potency estimated from few doses,"FER; compound concentrations:100 nM and 1000 nM (sheet 'Lestaurtinib' of Supplementary Table 1),run:Lestaurtinib_03172_R2,Plate:MR031",386 nM
same,potency estimated from few doses,FER; [5],315 nM
same,potency estimated from few doses,FER; [6],25 nM
same,potency estimated from few doses,FER; [7],469 nM
same,potency estimated from few doses,FER; [8],487 nM
same,potency estimated from few doses,FER; [9],351 nM
same,potency estimated from few doses,FLT4; [10],345 nM
same,potency estimated from few doses,FLT4; [11],300 nM
same,potency estimated from few doses,FLT4; [12],289 nM
